From PubChem BioAssay (NCI)
This is part of a sample that, as a whole, favours compounds with a hit. Of some 83,000 tested, about 20% had one in any assay.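 The endpoint reported here, percent growth, reads 100 for growth as untreated, 0 for no net growth and -100 for all cells dead.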 Activity calls are given as the source filed them. How the source made its calls: active means growth percent below 10; inactive means the rest.

Tests used:
Experiment in all cases: NCI-60 one-dose screen, 48 h (100 = growth as untreated, 0 = no growth, -100 = all killed)
Conditions in all cases: 10 µM unless noted
NCI-H23 lung = test system: NCI-H23 lung
NCI-H226 lung = test system: NCI-H226 lung
NCI-H322M lung = test system: NCI-H322M lung
HOP-62 NSCLC = test system: HOP-62 NSCLC
NCI-H460 lung = test system: NCI-H460 lung
HOP-92 NSCLC = test system: HOP-92 NSCLC
NCI-H522 lung = test system: NCI-H522 lung
A549/ATCC NSCLC = test system: A549/ATCC NSCLC
786-0 renal = test system: 786-0 renal
COLO 205 colon = test system: COLO 205 colon
DU-145 prostate = test system: DU-145 prostate
K-562 leukemia = test system: K-562 leukemia
MALME-3M melanoma = test system: MALME-3M melanoma
MDA-MB-231 breast = test system: MDA-MB-231 breast
RXF 393 renal = test system: RXF 393 renal
SF-268 CNS = test system: SF-268 CNS
SF-539 CNS = test system: SF-539 CNS
UACC-257 melanoma = test system: UACC-257 melanoma
M14 melanoma = test system: M14 melanoma
SF-295 CNS = test system: SF-295 CNS

Measured: growth

COc1ccc(N2CCN(Cc3cc(C(=O)/C=C/c4c[nH]c5ccccc45)ccc3O)CC2)cc1
inactive: NCI-H23 lung 102% | NCI-H226 lung 100% | NCI-H322M lung 100% | HOP-62 NSCLC 89% | NCI-H460 lung 106% | HOP-92 NSCLC 89.9% | NCI-H522 lung 95.2% | A549/ATCC NSCLC 102% | 786-0 renal 105% | COLO 205 colon 107% | DU-145 prostate 114% | K-562 leukemia 101% | MALME-3M melanoma 95.6% | MDA-MB-231 breast 103% | RXF 393 renal 104% | SF-268 CNS 101% | SF-539 CNS 96.6% | UACC-257 melanoma 102% | M14 melanoma 102%

O=C1/C(=C/c2ccc(Cl)cc2)CN(Cc2cn(CCNc3ccnc4cc(Cl)ccc34)nn2)C/C1=C\c1ccc(Cl)cc1
active: NCI-H23 lung -71.3% | NCI-H226 lung -70.6% | NCI-H322M lung -87% | HOP-62 NSCLC -100% | NCI-H460 lung -78.6% | HOP-92 NSCLC -75% | NCI-H522 lung -99.4% | A549/ATCC NSCLC -85.1% | 786-0 renal -88.7% | COLO 205 colon -100% | DU-145 prostate -97.3% | K-562 leukemia -34.5% | MALME-3M melanoma -69.5% | MDA-MB-231 breast -43.2% | RXF 393 renal -94.5% | SF-268 CNS -78% | SF-539 CNS -97% | UACC-257 melanoma -92.1% | M14 melanoma -70.5%

Fc1ccc(CNCCNc2ncnc3c2cnn3-c2ccccc2)cc1
inactive: NCI-H23 lung 103% | NCI-H226 lung 102% | NCI-H322M lung 100% | HOP-62 NSCLC 90.4% | NCI-H460 lung 104% | HOP-92 NSCLC 61.8% | NCI-H522 lung 99.9% | A549/ATCC NSCLC 91.7% | 786-0 renal 83.5% | COLO 205 colon 89.6% | DU-145 prostate 114% | K-562 leukemia 83.3% | MALME-3M melanoma 92.4% | MDA-MB-231 breast 79% | RXF 393 renal 74.6% | SF-268 CNS 92.3% | SF-539 CNS 100% | UACC-257 melanoma 85.6% | M14 melanoma 103%

COc1cc(-c2nn(-c3cccc(NC(=O)c4cccc(C(F)(F)F)c4)c3)cc2-c2ccncc2)ccc1Cl
active: NCI-H460 lung 4.83% | HOP-92 NSCLC -5.59% | NCI-H522 lung -42.3% | A549/ATCC NSCLC 7.4% | COLO 205 colon 7.11% | DU-145 prostate 2.16% | K-562 leukemia 6.11% | MDA-MB-231 breast 4.67% | RXF 393 renal -42.8% | SF-539 CNS -48.8%
inactive: NCI-H23 lung 24.7% | NCI-H226 lung 36.2% | NCI-H322M lung 58.1% | HOP-62 NSCLC 22.9% | 786-0 renal 29.8% | MALME-3M melanoma 10.1% | SF-268 CNS 30.5% | UACC-257 melanoma 34.5% | M14 melanoma 12.3%

O=C(Nc1cccc(-n2cc(-c3ccncc3)c(-c3ccc(Cl)c(O)c3)n2)c1)Nc1cc(C(F)(F)F)cc(C(F)(F)F)c1
active: NCI-H23 lung -7.93% | NCI-H226 lung 1.17% | NCI-H322M lung 5.11% | HOP-62 NSCLC -86.1% | NCI-H460 lung -55.7% | HOP-92 NSCLC -45.8% | NCI-H522 lung -50.1% | A549/ATCC NSCLC -32.4% | 786-0 renal -46.8% | COLO 205 colon -97.3% | DU-145 prostate -28.2% | K-562 leukemia -19.5% | MALME-3M melanoma -23% | MDA-MB-231 breast -88.9% | RXF 393 renal -66.7% | SF-268 CNS -36.4% | SF-539 CNS -63% | UACC-257 melanoma -50.9% | M14 melanoma -37.2%

CN(C)c1ncnc2c1ccn2C1OC(CO)C(O)C1O (centres undefined)
active: NCI-H322M lung 3.23% | HOP-92 NSCLC -6.76% | DU-145 prostate 3.87% | MDA-MB-231 breast 0.0846%
inactive: NCI-H23 lung 54.5% | NCI-H226 lung 72.7% | HOP-62 NSCLC 50.8% | NCI-H460 lung 45.6% | NCI-H522 lung 90.9% | A549/ATCC NSCLC 61.4% | 786-0 renal 34.8% | COLO 205 colon 54.3% | K-562 leukemia 50.4% | MALME-3M melanoma 133% | RXF 393 renal 67.9% | SF-268 CNS 40.1% | SF-539 CNS 67.8% | UACC-257 melanoma 111% | M14 melanoma 58.7%

Cc1ccc(-c2cc3nc(C(Cl)Cl)nc(-c4cccnc4)n3n2)cc1
inactive: NCI-H226 lung 75.7% | NCI-H322M lung 18.2% | 786-0 renal 69.5% | SF-268 CNS 25.7% | SF-539 CNS 63% | UACC-257 melanoma 86% | M14 melanoma 61%
active: NCI-H23 lung -32.5% | HOP-62 NSCLC -8% | NCI-H460 lung -10.5% | HOP-92 NSCLC -2.25% | NCI-H522 lung 4.51% | A549/ATCC NSCLC -14.2% | COLO 205 colon -82.6% | DU-145 prostate -22% | K-562 leukemia 9.52% | MALME-3M melanoma 5.51% | MDA-MB-231 breast 2.53% | SF-295 CNS 4.01%

COc1cc(-c2nn(-c3cccc(NC(=O)c4ccc(Cl)c(C(F)(F)F)c4)c3)cc2-c2ccncc2)ccc1Cl
inactive: NCI-H23 lung 58.9% | NCI-H226 lung 56.3% | NCI-H322M lung 84.9% | HOP-62 NSCLC 53% | NCI-H460 lung 25.3% | HOP-92 NSCLC 22.5% | A549/ATCC NSCLC 23.3% | 786-0 renal 59.5% | COLO 205 colon 69.4% | DU-145 prostate 65.4% | MALME-3M melanoma 16.8% | MDA-MB-231 breast 25.8% | SF-268 CNS 46.7% | SF-539 CNS 33% | UACC-257 melanoma 23.5% | M14 melanoma 26.2%
active: NCI-H522 lung 1.5% | K-562 leukemia 8.65% | RXF 393 renal -0.403%

CCC(=O)OC1=CN2C(=NC(c3ccc(N)cc3)=CC2c2cc(OC)c(OC)c(OC)c2)S1 (centres undefined)
inactive: NCI-H23 lung 84.8% | NCI-H226 lung 75% | NCI-H322M lung 63% | HOP-62 NSCLC 48.1% | NCI-H460 lung 16.7% | HOP-92 NSCLC 48.4% | NCI-H522 lung 40.6% | A549/ATCC NSCLC 39.2% | 786-0 renal 72.1% | COLO 205 colon 47% | MALME-3M melanoma 63.7% | MDA-MB-231 breast 67.1% | RXF 393 renal 35.1% | SF-268 CNS 60.8% | SF-539 CNS 43.8% | UACC-257 melanoma 37.1% | M14 melanoma 52.5%
active: DU-145 prostate -16.6% | K-562 leukemia 6.1%

NNc1cccc(/C=C/c2ccccc2)cc1=O
inactive: NCI-H23 lung 73.1% | NCI-H226 lung 83% | NCI-H322M lung 71.1% | HOP-62 NSCLC 71.1% | NCI-H460 lung 27.5% | HOP-92 NSCLC 59.8% | NCI-H522 lung 57.7% | A549/ATCC NSCLC 64.6% | 786-0 renal 69.1% | COLO 205 colon 70.6% | DU-145 prostate 68.2% | K-562 leukemia 45.5% | MALME-3M melanoma 103% | MDA-MB-231 breast 58.1% | RXF 393 renal 91.9% | SF-268 CNS 57.6% | SF-539 CNS 62.4% | UACC-257 melanoma 95.3% | M14 melanoma 61.4%

OC(c1cc2cc(Br)ccc2c2cc(Br)ccc12)C1CCCCN1 (centres undefined)
active: NCI-H23 lung -75.4% | NCI-H226 lung -70.1% | NCI-H322M lung -84.9% | HOP-62 NSCLC -84.1% | NCI-H460 lung -71.7% | HOP-92 NSCLC -88.9% | NCI-H522 lung -86.1% | A549/ATCC NSCLC -81.3% | 786-0 renal -41.6% | COLO 205 colon -89.9% | DU-145 prostate -93.5% | K-562 leukemia -72.2% | MALME-3M melanoma -57.5% | MDA-MB-231 breast -73.5% | RXF 393 renal -94.1% | SF-268 CNS -84.5% | SF-539 CNS -82.9% | UACC-257 melanoma -82.9% | M14 melanoma -75.8%

COc1ccc(C2C=C(c3ccc(N)cc3)N=C3SC=CN32)cc1OC (centres undefined)
inactive: NCI-H23 lung 101% | NCI-H226 lung 107% | NCI-H322M lung 102% | HOP-62 NSCLC 108% | NCI-H460 lung 116% | HOP-92 NSCLC 109% | NCI-H522 lung 101% | A549/ATCC NSCLC 99.7% | 786-0 renal 104% | COLO 205 colon 114% | DU-145 prostate 107% | K-562 leukemia 97.5% | MALME-3M melanoma 92.8% | MDA-MB-231 breast 123% | RXF 393 renal 110% | SF-268 CNS 104% | SF-539 CNS 99.9% | UACC-257 melanoma 103% | M14 melanoma 106%

COc1ccc(-c2c(N)n[nH]c2-c2cc(OC)c3c(c2)OCCO3)cc1
inactive: NCI-H23 lung 87.6% | NCI-H226 lung 93.3% | NCI-H322M lung 107% | HOP-62 NSCLC 78.3% | NCI-H460 lung 83% | HOP-92 NSCLC 87.6% | NCI-H522 lung 12.5% | A549/ATCC NSCLC 56% | 786-0 renal 88.9% | COLO 205 colon 66.8% | DU-145 prostate 96.1% | K-562 leukemia 12.1% | MALME-3M melanoma 39.3% | MDA-MB-231 breast 87.7% | RXF 393 renal 74% | SF-268 CNS 79.9% | UACC-257 melanoma 88.1% | M14 melanoma 65.2%

COc1ccc(C2=Nn3c(nnc3-n3nc(C)cc3C)SC2)cc1
inactive: NCI-H23 lung 30.2% | NCI-H226 lung 57.4% | NCI-H322M lung 44.6% | HOP-62 NSCLC 29.7% | HOP-92 NSCLC 11.2% | A549/ATCC NSCLC 10.2% | 786-0 renal 17.7% | MALME-3M melanoma 49.9% | SF-268 CNS 29.9% | UACC-257 melanoma 64.7% | M14 melanoma 10%
active: NCI-H460 lung 4.1% | NCI-H522 lung -9.16% | COLO 205 colon -42.5% | DU-145 prostate -15.9% | K-562 leukemia 4.47% | MDA-MB-231 breast -7.82% | RXF 393 renal 4.22% | SF-539 CNS 1.51%

O=S(=O)(NCCNc1nccc(-c2c(-c3ccc(O)cc3)nc3sccn23)n1)c1cccc2ccccc12
inactive: NCI-H23 lung 98.1% | NCI-H226 lung 102% | NCI-H322M lung 98.1% | HOP-62 NSCLC 106% | NCI-H460 lung 106% | HOP-92 NSCLC 94.9% | NCI-H522 lung 91.5% | A549/ATCC NSCLC 98.2% | 786-0 renal 96.6% | COLO 205 colon 109% | DU-145 prostate 115% | K-562 leukemia 91.4% | MALME-3M melanoma 100% | MDA-MB-231 breast 110% | RXF 393 renal 104% | SF-268 CNS 99% | SF-539 CNS 100% | UACC-257 melanoma 94.4% | M14 melanoma 105%
